The supplement of paper PMC9262897, “Low-cost anti-mycobacterial drug discovery using engineered E. coli” (Nature Communications, 2022)
Counter-ions that a name gives are not always drawn. ± gives the standard deviation of the averaged measurements.

Key:
Assay in all cases: growth (OD600 after 10 h); higher = more growth (less inhibition)
[1] = tested on: E. coli TESEC Alr+ wild-type control; conditions: compound 0.1 mM; raw OD600 reference: median of DMSO wells 0.241, cell-free background 0.041
Protocol: (§1)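 TESEC Mtb Alr E. coli, or the Alr+ wild-type control, in 384-well plates with Prestwick library compounds at 0.1 mM and 1% DMSO, across arabinose induction levels of 1E3 to 1E7 nM. Growth is read as OD600 after 10 h at 37 °C in triplicate biological replicates.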

[2] = tested on: E. coli TESEC Mtb Alr; conditions: compound 0.1 mM
Protocol: as §1

[3] = tested on: E. coli TESEC Mtb Asd; conditions: compound 0.1 mM
Protocol: (§2)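 TESEC E. coli strains in which the native enzyme is deleted and replaced by arabinose-inducible Mtb Asd, DapB, CysH or TrpD, each grown in its selective medium. Strains were screened against the Prestwick library at 0.1 mM and 1% DMSO in 384-well format at low and high arabinose induction. Growth is read as OD600 after 10 h in triplicate.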

[4] = tested on: E. coli TESEC Mtb Alr; conditions: compound 0.1 mM; remark: listed apart in the source
Protocol: (§3)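 TESEC Mtb Alr E. coli (ΔaraC ΔtolC ΔentC Δalr ΔdadX, arabinose-inducible Mtb Alr) or the Alr+ wild-type control strain, grown in defined M9-fructose medium without D-alanine in 96-well plates with Prestwick library compounds at 0.1 mM and 1% DMSO. Low Alr induction is 0.1 µM arabinose and high induction is 10 mM arabinose.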

[5] = tested on: E. coli TESEC Mtb DapB; conditions: compound 0.1 mM
Protocol: as §2

[6] = tested on: E. coli TESEC Alr+ wild-type control; conditions: compound 0.1 mM; raw OD600 reference: median of DMSO wells 0.49, cell-free background 0.052
Protocol: as §3

[7] = arabinose 1000 nM, raw OD600 reference: median of DMSO wells 0.294, cell-free background 0.041
[8] = arabinose 10000 nM, raw OD600 reference: median of DMSO wells 0.264, cell-free background 0.041
[9] = arabinose 100000 nM, raw OD600 reference: median of DMSO wells 0.201, cell-free background 0.041
[10] = arabinose 1000000 nM, raw OD600 reference: median of DMSO wells 0.193, cell-free background 0.041
[11] = arabinose 10000000 nM, raw OD600 reference: median of DMSO wells 0.146, cell-free background 0.041
[12] = arabinose induction (level): High, raw OD600 reference: median of DMSO wells 0.331, cell-free background 0.041
[13] = arabinose induction (level): Low, raw OD600 reference: median of DMSO wells 0.417, cell-free background 0.041
[14] = arabinose 100 nM, raw OD600 reference: median of DMSO wells 0.413, cell-free background 0.052
[15] = arabinose 10000000 nM, raw OD600 reference: median of DMSO wells […], cell-free background 0.052
[16] = arabinose induction (level): High, raw OD600 reference: median of DMSO wells […], cell-free background 0.041
[17] = arabinose induction (level): Low, raw OD600 reference: median of DMSO wells 0.227, cell-free background 0.041

| Compound | growth [1] | growth [2, 7] | growth [2, 8] | growth [2, 9] | growth [2, 10] | growth [2, 11] | growth [3, 12] | growth [3, 13] | growth [4, 14] | growth [4, 15] | growth [5, 16] | growth [5, 17] | growth [6] |
| --- | --- | --- | --- | --- | --- | --- | --- | --- | --- | --- | --- | --- | --- |
| NS(=O)(=O)c1cc(Cl)c(Cl)c(S(N)(=O)=O)c1 [Dichlorphenamide] | 0.25 ± 0.0031 | 0.298 ± 0.012 | 0.2704 ± 0.0016 | 0.211 ± 0.027 | 0.186 ± 0.011 | 0.131 ± 0.0026 | 0.312 ± 0.027 | 0.456 ± 0.038 | 0.402 ± 0.017 | 0.399 ± 0.032 | – | – | – |
| O=P(O)(O)C(O)(Cn1ccnc1)P(=O)(O)O [Zoledronic acid hydrate] | 0.241 ± 0.0059 | – | – | – | – | – | 0.257 ± 0.083 | 0.357 ± 0.034 | 0.421 ± 0.011 | 0.294 ± 0.021 | 0.193 ± 0.0053 | 0.279 ± 0.069 | 0.596 ± 0.074 |
| CC(=O)O[C@H]1C(=O)[C@@]2(C)[C@H]([C@H](OC(=O)c3ccccc3)[C@]3(O)C[C@H](OC(=O)[C@H](O)[C@@H](NC(=O)c4ccccc4)c4ccccc4)C(C)=C1C3(C)C)[C@]1(OC(C)=O)CO[C@@H]1C[C@@H]2O [Paclitaxel] | 0.23 ± 0.013 | – | – | – | – | – | 0.34 ± 0.051 | 0.385 ± 0.079 | 0.429 ± 0.014 | 0.336 ± 0.033 | 0.209 ± 0.006 | 0.279 ± 0.059 | 0.554 ± 0.03 |
| CCN(CCCc1ccccc1)CCCc1ccccc1 [Alverine citrate salt] | 0.205 ± 0.011 | – | – | – | – | – | 0.211 ± 0.032 | 0.4 ± 0.074 | 0.418 ± 0.0047 | 0.328 ± 0.0065 | 0.153 ± 0.0058 | 0.205 ± 0.054 | 0.48 ± 0.026 |
| CN(CCOc1ccc(NS(C)(=O)=O)cc1)CCc1ccc(NS(C)(=O)=O)cc1 [Dofetilide] | 0.209 ± 0.0043 | 0.28 ± 0.0052 | 0.253 ± 0.008 | 0.171 ± 0.016 | 0.173 ± 0.0041 | 0.133 ± 0.0023 | 0.213 ± 0.019 | 0.336 ± 0.076 | 0.427 ± 0.0089 | 0.318 ± 0.0084 | – | – | – |
| CC(=O)Nc1c(I)c(NC(C)=O)c(I)c(C(=O)O)c1I [Diatrizoic acid dihydrate] | 0.234 ± 0.0051 | 0.285 ± 0.0023 | 0.255 ± 0.0056 | 0.191 ± 0.017 | 0.213 ± 0.0043 | 0.131 ± 0.01 | 0.297 ± 0.043 | 0.326 ± 0.053 | 0.424 ± 0.011 | 0.348 ± 0.0074 | – | – | – |
| O=C1CC2(CCCC2)CC(=O)N1CCCCN1CCN(c2ncccn2)CC1 [Buspirone hydrochloride] | 0.2005 ± 0.002 | – | – | – | – | – | 0.337 ± 0.021 | 0.439 ± 0.046 | 0.411 ± 0.0053 | 0.346 ± 0.011 | 0.1852 ± 0.0015 | 0.226 ± 0.035 | 0.454 ± 0.019 |
| COc1ccc(CCN(C)CCCC(C#N)(c2ccc(OC)c(OC)c2)C(C)C)cc1OC (centres undefined) [Verapamil hydrochloride] | 0.185 ± 0.0071 | 0.25 ± 0.0055 | 0.27 ± 0.0044 | 0.195 ± 0.0032 | 0.116 ± 0.0045 | 0.149 ± 0.0027 | 0.243 ± 0.048 | 0.346 ± 0.095 | 0.409 ± 0.005 | 0.258 ± 0.014 | – | – | – |
| NS(=O)(=O)c1cc2c(cc1C(F)(F)F)NC(Cc1ccccc1)NS2(=O)=O (centres undefined) [Bendroflumethiazide] | 0.233 ± 0.0098 | – | – | – | – | – | 0.459 ± 0.046 | 0.451 ± 0.035 | 0.403 ± 0.012 | 0.298 ± 0.016 | 0.217 ± 0.017 | 0.268 ± 0.0034 | 0.487 ± 0.035 |
| CNCC(O)c1ccc(O)c(O)c1 (centres undefined) [Racepinephrine HCl] | 0.243 ± 0.0062 | – | – | – | – | – | 0.27 ± 0.052 | 0.44 ± 0.018 | 0.4177 ± 0.0019 | 0.288 ± 0.015 | 0.193 ± 0.0072 | 0.273 ± 0.06 | 0.605 ± 0.029 |
| CC1(C)[C@H](C(=O)O)N2C(=O)C[C@H]2S1(=O)=O [Sulbactam] | 0.241 ± 0.0052 | – | – | – | – | – | 0.39 ± 0.029 | 0.438 ± 0.016 | 0.409 ± 0.0061 | 0.361 ± 0.011 | 0.2 ± 0.006 | 0.225 ± 0.025 | 0.533 ± 0.06 |
| O=C1OCCN1/N=C/c1ccc([N+](=O)[O-])o1 [Furazolidone] | 0.0406 ± 0.0001 | – | – | – | – | – | 0.056 ± 0.0037 | 0.0561 ± 0.0034 | 0.0572 ± 0.0027 | 0.05093 ± 0.00032 | 0.114 ± 0.0074 | 0.112 ± 0.012 | 0.05247 ± 0.00031 |
| C[C@]12CC[C@@H]3c4ccc(O)cc4C[C@@H](CCCCCCCCC[S+]([O-])CCCC(F)(F)C(F)(F)F)[C@H]3[C@@H]1CC[C@@H]2O (some centres undefined) [Fulvestrant] | 0.265 ± 0.015 | – | – | – | – | – | 0.379 ± 0.022 | 0.415 ± 0.041 | 0.413 ± 0.03 | 0.355 ± 0.028 | 0.212 ± 0.0092 | 0.258 ± 0.091 | 0.439 ± 0.024 |
| C[C@]12C[C@H](O)[C@H]3[C@@H](CCC4=CC(=O)CC[C@@]43C)[C@@H]1CC[C@@H]2C(=O)CO [Corticosterone] | 0.143 ± 0.0016 | – | – | – | – | – | 0.235 ± 0.059 | 0.268 ± 0.055 | 0.402 ± 0.017 | 0.246 ± 0.0064 | 0.179 ± 0.017 | 0.206 ± 0.032 | 0.418 ± 0.033 |
| Nc1ccc(S(=O)(=O)c2ccc(N)cc2)cc1 [Dapsone] | 0.256 ± 0.0028 | – | – | – | – | – | 0.433 ± 0.092 | 0.339 ± 0.012 | 0.422 ± 0.01 | 0.367 ± 0.018 | 0.214 ± 0.0025 | 0.25 ± 0.058 | 0.491 ± 0.054 |
| O=C(O)Cc1ccccc1Nc1c(Cl)cccc1Cl [Diclofenac sodium] | 0.1279 ± 0.00065 | – | – | – | – | – | 0.172 ± 0.014 | 0.179 ± 0.01 | 0.329 ± 0.037 | 0.214 ± 0.015 | 0.166 ± 0.0086 | 0.172 ± 0.014 | 0.436 ± 0.0056 |
| COc1ccc2[nH]c([S+]([O-])Cc3ncc(C)c(OC)c3C)nc2n1 (centres undefined) [Tenatoprazole] | 0.202 ± 0.008 | – | – | – | – | – | 0.388 ± 0.031 | 0.379 ± 0.065 | 0.397 ± 0.013 | 0.196 ± 0.035 | 0.184 ± 0.0083 | 0.201 ± 0.017 | 0.35 ± 0.01 |
| OC(CCN1CCCCC1)(c1ccccc1)c1ccccc1 [Pridinol methanesulfonate salt] | 0.226 ± 0.0064 | – | – | – | – | – | 0.468 ± 0.015 | 0.466 ± 0.027 | 0.397 ± 0.032 | 0.352 ± 0.011 | 0.194 ± 0.02 | 0.262 ± 0.035 | 0.469 ± 0.027 |
| CCN(CC)CCOC(=O)C(c1ccccc1)c1ccccc1 [Adiphenine hydrochloride] | 0.222 ± 0.0088 | – | – | – | – | – | 0.197 ± 0.033 | 0.382 ± 0.069 | 0.414 ± 0.0051 | 0.313 ± 0.051 | 0.165 ± 0.0095 | 0.223 ± 0.046 | 0.494 ± 0.04 |
| C[C@H]1NC(=O)NC1=O [Methylhydantoin-5-(D)] | 0.257 ± 0.0085 | – | – | – | – | – | 0.46 ± 0.085 | 0.467 ± 0.0073 | 0.405 ± 0.015 | 0.321 ± 0.015 | 0.202 ± 0.012 | 0.244 ± 0.012 | 0.607 ± 0.018 |
| COc1ccc2c3c1O[C@H]1C[C@@H](O)C=C[C@@]31CCN(C)C2 [Galanthamine hydrobromide] | 0.249 ± 0.0042 | – | – | – | – | – | 0.229 ± 0.0098 | 0.376 ± 0.094 | 0.409 ± 0.01 | 0.34 ± 0.022 | 0.186 ± 0.012 | 0.195 ± 0.016 | 0.459 ± 0.04 |
| O=C1c2ccccc2C(=O)C1c1ccccc1 [Phenindione] | 0.243 ± 0.0053 | – | – | – | – | – | 0.226 ± 0.037 | 0.321 ± 0.023 | 0.408 ± 0.0092 | 0.302 ± 0.025 | 0.194 ± 0.0095 | 0.227 ± 0.017 | 0.488 ± 0.05 |
